About 2,800 (0.88%) of roughly 320,000 compounds were called active. This is one part of a sample in which actives are shown more often than they occur. Unmarked numbers belong to inactive results.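 The calls were made as follows: active = inhibition above the mean inhibition of all tested compounds plus 3 SD, computed separately for each screening campaign (cut at about 15% in these data); inactive = the rest.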
Each molecule was assayed against Serine/threonine-protein phosphatase PP1-alpha catalytic subunit (Homo sapiens) (UniProt P62136) (assay: inhibition of human PP1 catalytic subunit – biochemical, fluorescence, OMFP substrate, single point, counter-screen for PP5 inhibitor project, primary screen (AID 2235)). Conditions: purified PP1alpha, at 6.7 µM, active compounds read high.
Serine/threonine-protein phosphatase PP1-alpha catalytic subunit (Homo sapiens), sequence (P62136 whole entry, looked up): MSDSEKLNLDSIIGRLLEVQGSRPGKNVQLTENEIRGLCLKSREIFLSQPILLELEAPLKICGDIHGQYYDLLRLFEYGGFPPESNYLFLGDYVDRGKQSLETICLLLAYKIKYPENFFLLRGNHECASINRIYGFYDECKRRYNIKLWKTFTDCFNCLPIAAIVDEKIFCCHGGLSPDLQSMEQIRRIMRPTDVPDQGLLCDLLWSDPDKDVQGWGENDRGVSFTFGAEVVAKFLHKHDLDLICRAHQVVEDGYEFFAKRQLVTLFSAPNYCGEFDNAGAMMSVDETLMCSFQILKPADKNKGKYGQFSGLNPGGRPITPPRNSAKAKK

Structure (SMILES)	inhibition
CCOP(=O)(OCC)C(O)c1ccc(OC)cc1OC (stereo not given)	47.2% (active)
O=c1[nH]c(CN2CC=C(c3ccccc3)CC2)nc2scc(-c3cccs3)c12	18.9% (active)
COC(=O)C1=C(c2cc3ccccc3o2)C[C@@H]2CC[C@H]1N2C(=O)NC1CCCCC1	-1%
COC(=O)C1=C(c2cccc(OCc3ccccc3)c2)C[C@@H]2CC[C@H]1N2C(=O)NNCc1ccccc1	7.24%
COCc1cc(OC(=O)N(C)C)nc(-c2ccc(C)c(Cl)c2)n1	-1.37%
CC(C)Nc1nc(Cl)nc(NC(C)C)n1	-5.49%
Cc1ccc(Cn2c(C)c3cnn(CC(=O)N4CCC5(CC4)OCCO5)c(=O)c3c2C)cc1	10.3%
CCOP(=O)(OCC)C(NC(=O)c1ccc(OC)cc1)C(Cl)(Cl)Cl (stereo not given)	0.9%
Cc1ccc(C2CN(C)CC2C(=O)c2ccc(F)cc2)cc1 (stereo not given)	-2.93%
Cc1ccc(-c2nn(CCC#N)cc2C(=O)O)cc1C	0.33%
CC(=O)Nc1ccc(C(=O)C(Cc2ccccc2)N(C)C)cc1 (stereo not given)	-0.99%
Cc1ccc(P(=S)(c2ccc(C)o2)N2CCOCC2)o1	3.58%
O=C(O)c1ccccc1NC(=O)C1C2CCC(O2)C1C(=O)O (stereo not given)	33.1% (active)
CNC(=O)Nc1ccc(C(O)(C(=O)OC)C(F)(F)F)cc1 (stereo not given)	1.95%
CCOP(=O)(OCC)C(NC(=O)c1ccc(C)cc1)C(Cl)(Cl)Cl (stereo not given)	-1.96%
